{"source": "the supplement of paper PMC11738630", "test_system": "Salmonella enterica serovar Typhimurium 14028s", "experiment": "approximate change in surviving CFU after surface colonization relative to water-only control (log10 CFU/mL change); higher = more surviving bacteria (less inhibition of surface colonization)", "details": "not stated (Biolog proprietary concentration), surface: plastic 96-well plate, 20-24 h at 25 °C", "data": [{"smiles": "CCCCCCCC/C=C\\CCCCCCCC(=O)OCCOCC(OCCO)C1OCC(OCCO)C1OCCO", "note": "(stereo not drawn) [Tween 80]", "values": [{"measurement": "approximate change in surviving CFU (log10)", "setting": "Biolog plate: PM1, Biolog well: E5", "result": -0.58}]}, {"smiles": "OC[C@H]1O[C@H](O[C@H]2[C@H](O)[C@@H](O)[C@@H](O[C@H]3[C@H](O)[C@@H](O)[C@@H](O)O[C@@H]3CO)O[C@@H]2CO)[C@H](O)[C@@H](O)[C@@H]1O", "note": "[Maltotriose]", "values": [{"measurement": "approximate change in surviving CFU (log10)", "setting": "Biolog plate: PM1, Biolog well: E10", "result": 1.82}]}, {"smiles": "O=C(O)C[C@@H](O)C(=O)O", "note": "[D-Malic Acid]", "values": [{"measurement": "approximate change in surviving CFU (log10)", "setting": "Biolog plate: PM1, Biolog well: G11", "result": 1.05}]}, {"smiles": "O=C[C@H](O)[C@H](O)[C@@H](O)CO", "note": "[L-Lyxose]", "values": [{"measurement": "approximate change in surviving CFU (log10)", "setting": "Biolog plate: PM1, Biolog well: H6", "result": -0.987}]}, {"smiles": "CC(=O)C(=O)O", "note": "[Pyruvic Acid]", "values": [{"measurement": "approximate change in surviving CFU (log10)", "setting": "Biolog plate: PM1, Biolog well: H8", "result": -0.494}]}, {"smiles": "OC[C@H]1O[C@@H]2O[C@H]3[C@H](O)[C@@H](O)[C@@H](O[C@H]4[C@H](O)[C@@H](O)[C@@H](O[C@H]5[C@H](O)[C@@H](O)[C@@H](O[C@H]6[C@H](O)[C@@H](O)[C@@H](O[C@H]7[C@H](O)[C@@H](O)[C@@H](O[C@H]8[C@H](O)[C@@H](O)[C@@H](O[C@H]1[C@H](O)[C@H]2O)O[C@@H]8CO)O[C@@H]7CO)O[C@@H]6CO)O[C@@H]5CO)O[C@@H]4CO)O[C@@H]3CO", "note": "[b-Cyclodextrin]", "values": [{"measurement": "approximate change in surviving CFU (log10)", "setting": "Biolog plate: PM2, Biolog well: A4", "result": 1.01}]}, {"smiles": "OC[C@H](O)C(O)[C@@H](O)CO", "note": "[L-Arabitol]", "values": [{"measurement": "approximate change in surviving CFU (log10)", "setting": "Biolog plate: PM2, Biolog well: B7", "result": 1.12}]}, {"smiles": "O=C[C@H](O)[C@@H](O)[C@H](O)[C@H](O)CO[C@@H]1O[C@H](CO)[C@@H](O)[C@H](O)[C@H]1O", "note": "[Gentiobiose]", "values": [{"measurement": "approximate change in surviving CFU (log10)", "setting": "Biolog plate: PM2, Biolog well: C1", "result": 1.09}]}, {"smiles": "OC[C@H]1O[C@@](CO)(O[C@H]2O[C@H](CO)[C@@H](O)[C@H](O)[C@H]2O)[C@@H](O[C@H]2O[C@H](CO)[C@@H](O)[C@H](O)[C@H]2O)[C@@H]1O", "note": "[D-Melezitose]", "values": [{"measurement": "approximate change in surviving CFU (log10)", "setting": "Biolog plate: PM2, Biolog well: C4", "result": 1.16}]}, {"smiles": "CO[C@@H]1O[C@H](CO)[C@@H](O)[C@H](O)[C@H]1O", "note": "[b-Methyl-D-Glucoside]", "values": [{"measurement": "approximate change in surviving CFU (log10)", "setting": "Biolog plate: PM2, Biolog well: C7", "result": 1.33}]}, {"smiles": "CO[C@H]1O[C@H](CO)[C@@H](O)[C@H](O)[C@@H]1O", "note": "[a-Methyl-D-Mannoside]", "values": [{"measurement": "approximate change in surviving CFU (log10)", "setting": "Biolog plate: PM2, Biolog well: C10", "result": 0.0215}]}, {"smiles": "CO[C@@H]1OC[C@@H](O)[C@H](O)[C@H]1O", "note": "[b-Methyl-D-Xyloside]", "values": [{"measurement": "approximate change in surviving CFU (log10)", "setting": "Biolog plate: PM2, Biolog well: C11", "result": -0.215}]}, {"smiles": "OCc1ccccc1O[C@@H]1O[C@H](CO)[C@@H](O)[C@H](O)[C@H]1O", "note": "[Salicin]", "values": [{"measurement": "approximate change in surviving CFU (log10)", "setting": "Biolog plate: PM2, Biolog well: D2", "result": 0.0215}]}, {"smiles": "O=C(CO)[C@@H](O[C@H]1O[C@H](CO)[C@@H](O)[C@H](O)[C@H]1O)[C@H](O)[C@H](O)CO", "note": "[Turanose]", "values": [{"measurement": "approximate change in surviving CFU (log10)", "setting": "Biolog plate: PM2, Biolog well: D7", "result": 0.88}]}, {"smiles": "C/C(=C/C(=O)O)C(=O)O", "note": "[Citraconic Acid]", "values": [{"measurement": "approximate change in surviving CFU (log10)", "setting": "Biolog plate: PM2, Biolog well: E3", "result": 0.472}]}, {"smiles": "C=C(CC(=O)O)C(=O)O", "note": "[Itaconic Acid]", "values": [{"measurement": "approximate change in surviving CFU (log10)", "setting": "Biolog plate: PM2, Biolog well: E11", "result": -3.95}]}, {"smiles": "O=C(O)CCCCCCCCC(=O)O", "note": "[Sebacic Acid]", "values": [{"measurement": "approximate change in surviving CFU (log10)", "setting": "Biolog plate: PM2, Biolog well: F8", "result": 0.429}]}, {"smiles": "C/C=C/C=C/C(=O)O", "note": "[Sorbic Acid]", "values": [{"measurement": "approximate change in surviving CFU (log10)", "setting": "Biolog plate: PM2, Biolog well: F9", "result": -2.68}]}, {"smiles": "NC(=O)CCC(=O)O", "note": "[Succinamic Acid]", "values": [{"measurement": "approximate change in surviving CFU (log10)", "setting": "Biolog plate: PM2, Biolog well: F10", "result": 0.73}]}, {"smiles": "O=C(O)[C@H](O)[C@@H](O)C(=O)O", "note": "[L-Tartaric Acid]", "values": [{"measurement": "approximate change in surviving CFU (log10)", "setting": "Biolog plate: PM2, Biolog well: F12", "result": 0.687}]}, {"smiles": "N[C@H](CCC(=O)O)C(=O)O", "note": "[D-Glutamic Acid]", "values": [{"measurement": "approximate change in surviving CFU (log10)", "setting": "Biolog plate: PM3, Biolog well: C6", "result": 0.837}]}, {"smiles": "CC(=O)N[C@@H](CCC(=O)O)C(=O)O", "note": "[N-Acetyl-L-Glutamic Acid]", "values": [{"measurement": "approximate change in surviving CFU (log10)", "setting": "Biolog plate: PM3, Biolog well: D1", "result": 0.751}]}, {"smiles": "CCCCN", "note": "[N-Butylamine]", "values": [{"measurement": "approximate change in surviving CFU (log10)", "setting": "Biolog plate: PM3, Biolog well: D7", "result": -2.12}]}, {"smiles": "NC=O", "note": "[Formamide]", "values": [{"measurement": "approximate change in surviving CFU (log10)", "setting": "Biolog plate: PM3, Biolog well: E5", "result": -0.708}]}, {"smiles": "Nc1nc2[nH]cnc2c(=O)[nH]1", "note": "[Guanine]", "values": [{"measurement": "approximate change in surviving CFU (log10)", "setting": "Biolog plate: PM3, Biolog well: F6", "result": -2.83}]}, {"smiles": "O=C1NC(=O)C(=O)N1", "note": "[Parabanic Acid]", "values": [{"measurement": "approximate change in surviving CFU (log10)", "setting": "Biolog plate: PM3, Biolog well: G6", "result": "-2.58e-05"}]}, {"smiles": "CCC(N)C(=O)O", "note": "(racemic) [D,L-a-Amino-N-Butyric Acid]", "values": [{"measurement": "approximate change in surviving CFU (log10)", "setting": "Biolog plate: PM3, Biolog well: G7", "result": -0.644}]}, {"smiles": "CC(O)CO", "note": "(stereo not drawn) [1,2-Propanediol]", "values": [{"measurement": "approximate change in surviving CFU (log10)", "setting": "Biolog plate: PM1, Biolog well: D4", "result": -0.3}]}, {"smiles": "CCC(=O)C(=O)O", "note": "[a-Keto-Butyric Acid]", "values": [{"measurement": "approximate change in surviving CFU (log10)", "setting": "Biolog plate: PM1, Biolog well: D7", "result": 0.172}]}, {"smiles": "CO[C@H]1O[C@H](CO)[C@H](O)[C@H](O)[C@H]1O", "note": "[a-Methyl-D-Galactoside]", "values": [{"measurement": "approximate change in surviving CFU (log10)", "setting": "Biolog plate: PM1, Biolog well: D8", "result": 1.72}]}, {"smiles": "CO[C@@H]1O[C@H](CO)[C@@H](O)[C@H](O)[C@H]1O", "note": "[B-Methyl-D-Glucoside]", "values": [{"measurement": "approximate change in surviving CFU (log10)", "setting": "Biolog plate: PM1, Biolog well: E8", "result": 1.33}]}, {"smiles": "NCC(=O)N[C@@H](CCC(=O)O)C(=O)O", "note": "[Glycyl-L-Glutamic Acid]", "values": [{"measurement": "approximate change in surviving CFU (log10)", "setting": "Biolog plate: PM1, Biolog well: G1", "result": 1.22}]}, {"smiles": "C[C@H](N)C(=O)NCC(=O)O", "note": "[L-Alanyl-Glycine]", "values": [{"measurement": "approximate change in surviving CFU (log10)", "setting": "Biolog plate: PM1, Biolog well: G6", "result": 0.966}]}, {"smiles": "CC(=O)CC(=O)O", "note": "[Acetoacetic Acid]", "values": [{"measurement": "approximate change in surviving CFU (log10)", "setting": "Biolog plate: PM1, Biolog well: G7", "result": 0.172}]}, {"smiles": "COC(=O)CCC(=O)O", "note": "[Mono Methyl Succinate]", "values": [{"measurement": "approximate change in surviving CFU (log10)", "setting": "Biolog plate: PM1, Biolog well: G9", "result": -1.74}]}, {"smiles": "O=C(O)[C@H]1OC(O)[C@H](O)[C@@H](O)[C@H]1O", "note": "(stereo partly drawn) [D-Galacturonic Acid]", "values": [{"measurement": "approximate change in surviving CFU (log10)", "setting": "Biolog plate: PM1, Biolog well: H10", "result": 1.09}]}, {"smiles": "O=C(O)[C@H]1O[C@@H](O)[C@H](O)[C@@H](O)[C@H]1O", "note": "[Pectin]", "values": [{"measurement": "approximate change in surviving CFU (log10)", "setting": "Biolog plate: PM2, Biolog well: A12", "result": -0.343}]}, {"smiles": "CC(=O)N[C@H]1[C@H]([C@H](O)[C@H](O)CO)OC(O)(C(=O)O)C[C@@H]1O", "note": "(stereo partly drawn) [N-Acetyl-Neuraminic Acid]", "values": [{"measurement": "approximate change in surviving CFU (log10)", "setting": "Biolog plate: PM2, Biolog well: B2", "result": 1.09}]}]}
